Drawing on PubChem BioAssay (Tox21), this text covers Potency and activation for 45 molecules.

In this assay the target is Beta-2 adrenergic receptor (Homo sapiens) (UniProt P07550). Kind of assay: Adrenergic beta2 receptor (ADRB2) small molecule agonists, cell-based qHTS assay (AID 1963593).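 On activation: CHO cells stably overexpressing human ADRB2.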 The following applies: CHO-ADRB2 cells, cAMP HTRF, 30 min; series mostly up to 42.5 µM. In outline:
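CHO cells stably over-expressing ADRB2 were plated overnight at 37C, then dosed with compounds plus a stimulation mix containing 100uM IBMX and 25uM Ro-20-1724 for 0.5hr at room temperature. cAMP was measured by HTRF competition, 1hr.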

Results filed as inconclusive are left out. A call without a number means that no potency is given here. Unmarked numbers belong to inactive results. The source made the active and inactive calls. The call rests on the fitted dose curve.
Potency means the concentration at half of the fitted maximal effect.

Sequence of Beta-2 adrenergic receptor (Homo sapiens) (P07550 whole entry, looked up): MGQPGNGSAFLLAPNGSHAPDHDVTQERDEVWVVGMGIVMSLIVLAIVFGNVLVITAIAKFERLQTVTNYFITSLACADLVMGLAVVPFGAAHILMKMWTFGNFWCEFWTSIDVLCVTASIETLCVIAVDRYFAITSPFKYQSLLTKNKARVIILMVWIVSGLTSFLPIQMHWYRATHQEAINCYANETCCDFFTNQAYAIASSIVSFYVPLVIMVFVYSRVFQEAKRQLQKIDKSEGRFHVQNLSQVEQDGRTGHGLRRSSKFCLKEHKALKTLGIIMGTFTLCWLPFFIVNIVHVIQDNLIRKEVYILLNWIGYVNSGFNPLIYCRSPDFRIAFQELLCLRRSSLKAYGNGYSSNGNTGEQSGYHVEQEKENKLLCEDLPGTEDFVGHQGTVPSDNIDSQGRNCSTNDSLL

As to `CN1CCCN=C1COC(=O)C(O)(c1ccccc1)C1CCCCC1` (stereo not given), the Potency entry was “inactive”.
Still for that read-out and setting: the value for `CCCn1cnc2c1c(=O)n(CCCCC(C)=O)c(=O)n2C` was “inactive”; that for `CCCC(=O)OC(=O)CCC` was “inactive”.
Same read-out and setting: then `O=C(O)C(=O)Cc1c[nH]c2ccccc12`, with “inactive”; and `C[C@]12CCC(=O)C=C1CC[C@@H]1[C@@H]2CC[C@@]2(C)[C@H]1CC[C@]2(O)C(=O)CO`, with “inactive”; and `CO/N=C(\C(=O)N[C@@H]1C(=O)N2C(C(=O)O)=C(CSc3nc(=O)c(O)nn3C)CS[C@H]12)c1csc(N)n1`, with “inactive”.
On the same count and under the same terms, the value for `CCCCC(=O)O[C@]1(C(=O)CO)CC[C@H]2[C@@H]3CCC4=CC(=O)CC[C@]4(C)[C@H]3[C@@H](O)C[C@@]21C` was “inactive”; that for `CCOc1cc(OCC)c(C(=O)CCC(=O)O)cc1OCC` was “inactive”; that for `O=C1c2ccccc2C(=O)C1c1ccc(Br)cc1` was “inactive”.
Turning to `O=C(O)c1ccc2cc(O)ccc2c1`, the Potency entry is “inactive”.
Take `COc1ccccc1Oc1c(NS(=O)(=O)c2ccc(C(C)(C)C)cc2)nc(-c2ncccn2)nc1OCCO`: the Potency result is “inactive”.
Same read-out and setting: the value for `Cc1ccc(C(=O)c2ccccc2)cc1` was “inactive”; that for `C=CN1CCCCCC1=O` was “inactive”; that for `Cc1cc(O)c2c(c1)C(=O)c1cccc(O)c1C2=O` was “inactive”.
As for `CC(C)(c1ccc(Oc2ccc3c(c2)C(=O)OC3=O)cc1)c1ccc(Oc2ccc3c(c2)C(=O)OC3=O)cc1`, the Potency entry was “inactive”.
As to `Cc1ccccc1CCO`, the Potency entry is “inactive”.
On the same count and under the same terms, then `CC(C)CCOC(=O)CC(C)C`, with “inactive”; and `CS(=O)(=O)c1ccc([C@@H](C[C@H]2CCC(=O)C2)C(=O)Nc2cnccn2)cc1Cl`, with “inactive”; and `CCN1CCCC1CN` (stereo not given), with “inactive”.
Still for that read-out and setting: the value for `O=C1CCCCCCCCCCOCCCCO1` was “inactive”.
Still for that read-out and setting: then `O=C(O)c1ccccc1C(=O)Nc1ccc(S(=O)(=O)Nc2nccs2)cc1`, with “inactive”; and `CC[C@H](NC(C)C)[C@H](O)c1ccc(O)c2[nH]c(=O)ccc12`, with 1.7 nM (active); and `c1ccc(CNc2ncnc3nc[nH]c23)cc1`, with “inactive”.
Turning to `C=COCCCCO`, the Potency entry is “inactive”.
The same measure, in the same setting: the value for `CC(=O)OCC(=O)[C@@]1(O)CCC2C3CCC4=CC(=O)CC[C@]4(C)C3[C@@H](O)C[C@@]21C` (stereo not given in full) was “inactive”; that for `ClCCl` was “inactive”.
Still for that read-out and setting: then `c1ccc(SSc2ccccc2)cc1`, with “inactive”; and `Cc1occc1C(=O)Nc1ccc(C(=O)N2CCC(F)(F)/C(=C\C(=O)N3CCC(N4CCCCC4)CC3)c3ccccc32)cc1`, with “inactive”.
Regarding `SCCCCCCCCS`, the Potency result is “inactive”.
On to `CN1CCN(CC(=O)N2c3ccccc3C(=O)Nc3cccnc32)CC1`, for which the activation is -0.465% [at 8.39 µM].
Consider `O=C(O)Cc1c(Cl)ccc(Cl)c1Cl`, for which the Potency result was “inactive”.
On to `C[N+]1(CC2COC(c3ccccc3)(c3ccccc3)O2)CCCCC1` (stereo not given), for which the Potency entry is “inactive”.
With `CCOC(=O)OCC/C(SC(=O)OCC)=C(\C)N(C=O)Cc1cnc(C)nc1N`, the Potency entry is “inactive”.
Same read-out and setting: the value for `CCC(Cc1ccccc1)(C(=O)c1ccc(N2CCOCC2)cc1)N(C)C` (stereo not given) was “inactive”.
On to `C=C1CC[C@H]2O[C@]2(C)CC[C@@H]2[C@@H]1CC2(C)C`, for which the Potency result is “inactive”.
The same measure, in the same setting: the value for `CCc1nccnc1CC` was “inactive”; that for `Cc1ccc2oc(CN(Cc3ccccc3)C(=O)Nc3c(F)cc(F)cc3F)c(-c3ccc(Cl)cc3)c2c1` was “inactive”; that for `C=C(C)C(=O)OCC(O)CO` (stereo not given) was “inactive”.
The same measure, in the same setting: then `CCCCCCCCCCCCCCCCOP(=O)([O-])OCC[N+](C)(C)C`, with “inactive”; and `C[C@]12C=CC(=O)C=C1[C@@H](F)C[C@@H]1[C@@H]2[C@@H](O)C[C@@]2(C)[C@H]1CC[C@]2(O)C(=O)CO`, with “inactive”.
Same read-out and setting: then `CCC(C(=O)OCCN(CC)CC)c1ccccc1` (stereo not given), with “inactive”; and `CO[C@@H]1COCC[C@@H]1N[C@@H]1CC[C@@](C(=O)N2CCc3ncc(C(F)(F)F)cc3C2)(C(C)C)C1`, with “inactive”; and `CC(C)(O)CCc1ccccc1`, with “inactive”.
Regarding `CCN(CC)CCOc1ccc(Cc2ccccc2)cc1`, the Potency entry was “inactive”.
The same measure, in the same setting: the value for `OC[C@H]1O[C@@H](O[C@@H]2[C@@H](CO)O[C@](O)(CO)[C@H]2O)[C@H](O)[C@@H](O)[C@H]1O` was “inactive”.
